Here are results for one compound from ChEMBL document CHEMBL1961873, “Compounds: GSK PKIS; Assays: Nanosyn kinase panel” (2012).

Test [1] has as its target Sphingosine kinase 1 (Homo sapiens) (UniProt Q9NYA1). The note with it: at 1 µM.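 Note: mean SPHK1 inhibition value reported from the GSK PKIS kinase panel screen.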
The target of test [2] is T1, Sphingosine kinase 2 (Homo sapiens) (UniProt Q9NRA0).
T1 sequence (whole entry): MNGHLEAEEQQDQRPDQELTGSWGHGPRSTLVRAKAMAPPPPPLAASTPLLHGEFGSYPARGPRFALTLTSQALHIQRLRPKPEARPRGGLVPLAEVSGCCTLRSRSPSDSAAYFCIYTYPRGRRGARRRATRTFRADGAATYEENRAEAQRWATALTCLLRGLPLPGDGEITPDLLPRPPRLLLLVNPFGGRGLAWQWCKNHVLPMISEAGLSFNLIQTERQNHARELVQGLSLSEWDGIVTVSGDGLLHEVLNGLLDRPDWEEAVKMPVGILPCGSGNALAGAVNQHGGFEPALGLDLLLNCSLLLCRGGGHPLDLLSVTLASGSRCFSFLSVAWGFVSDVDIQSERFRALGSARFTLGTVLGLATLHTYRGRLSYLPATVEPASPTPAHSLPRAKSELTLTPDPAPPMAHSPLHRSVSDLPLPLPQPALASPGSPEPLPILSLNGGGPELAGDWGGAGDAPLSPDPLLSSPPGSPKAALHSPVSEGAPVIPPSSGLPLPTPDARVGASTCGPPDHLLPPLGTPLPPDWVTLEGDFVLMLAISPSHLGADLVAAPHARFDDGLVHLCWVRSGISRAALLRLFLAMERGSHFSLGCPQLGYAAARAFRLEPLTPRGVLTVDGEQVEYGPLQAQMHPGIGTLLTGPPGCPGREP
To be noted: at 0.1 µM.

For test [3], the target named is T1, Sphingosine kinase 2 (Homo sapiens). The note with it: at 1 µM.
Test [4] concerns the target Casein kinase II subunit alpha (Homo sapiens) (UniProt P68400). To be noted: at 0.1 µM.
The target is the same in test [5]. To be noted: at 1 µM.
Test [6] concerns the target T2, Inhibitor of nuclear factor kappa-B kinase subunit epsilon (Homo sapiens) (UniProt Q14164).
T2 sequence (whole entry): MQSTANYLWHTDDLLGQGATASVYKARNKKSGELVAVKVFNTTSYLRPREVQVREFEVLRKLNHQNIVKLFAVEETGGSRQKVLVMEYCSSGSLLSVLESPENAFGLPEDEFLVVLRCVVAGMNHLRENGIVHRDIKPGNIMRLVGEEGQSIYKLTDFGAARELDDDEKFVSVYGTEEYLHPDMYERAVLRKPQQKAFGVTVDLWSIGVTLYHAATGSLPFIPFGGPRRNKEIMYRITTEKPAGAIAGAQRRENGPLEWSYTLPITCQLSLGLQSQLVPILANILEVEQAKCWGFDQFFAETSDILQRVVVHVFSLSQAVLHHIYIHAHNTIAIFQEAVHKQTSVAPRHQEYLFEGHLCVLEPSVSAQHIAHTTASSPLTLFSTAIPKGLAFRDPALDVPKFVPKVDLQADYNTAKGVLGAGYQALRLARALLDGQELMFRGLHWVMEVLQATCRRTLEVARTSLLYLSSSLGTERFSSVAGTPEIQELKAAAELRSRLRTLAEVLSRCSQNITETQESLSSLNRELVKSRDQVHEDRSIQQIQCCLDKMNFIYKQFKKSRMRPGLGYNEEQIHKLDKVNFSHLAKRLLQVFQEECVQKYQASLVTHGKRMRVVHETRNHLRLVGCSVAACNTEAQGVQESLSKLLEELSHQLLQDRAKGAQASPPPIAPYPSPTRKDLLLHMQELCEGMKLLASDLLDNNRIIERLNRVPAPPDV
To be noted: at 0.1 µM.

Test [7] deals with T2, Inhibitor of nuclear factor kappa-B kinase subunit epsilon (Homo sapiens). To be noted: at 1 µM.
The target of test [8] is T3, Serine/threonine-protein kinase Nek1 (Homo sapiens) (UniProt Q96PY6).
T3 sequence (whole entry): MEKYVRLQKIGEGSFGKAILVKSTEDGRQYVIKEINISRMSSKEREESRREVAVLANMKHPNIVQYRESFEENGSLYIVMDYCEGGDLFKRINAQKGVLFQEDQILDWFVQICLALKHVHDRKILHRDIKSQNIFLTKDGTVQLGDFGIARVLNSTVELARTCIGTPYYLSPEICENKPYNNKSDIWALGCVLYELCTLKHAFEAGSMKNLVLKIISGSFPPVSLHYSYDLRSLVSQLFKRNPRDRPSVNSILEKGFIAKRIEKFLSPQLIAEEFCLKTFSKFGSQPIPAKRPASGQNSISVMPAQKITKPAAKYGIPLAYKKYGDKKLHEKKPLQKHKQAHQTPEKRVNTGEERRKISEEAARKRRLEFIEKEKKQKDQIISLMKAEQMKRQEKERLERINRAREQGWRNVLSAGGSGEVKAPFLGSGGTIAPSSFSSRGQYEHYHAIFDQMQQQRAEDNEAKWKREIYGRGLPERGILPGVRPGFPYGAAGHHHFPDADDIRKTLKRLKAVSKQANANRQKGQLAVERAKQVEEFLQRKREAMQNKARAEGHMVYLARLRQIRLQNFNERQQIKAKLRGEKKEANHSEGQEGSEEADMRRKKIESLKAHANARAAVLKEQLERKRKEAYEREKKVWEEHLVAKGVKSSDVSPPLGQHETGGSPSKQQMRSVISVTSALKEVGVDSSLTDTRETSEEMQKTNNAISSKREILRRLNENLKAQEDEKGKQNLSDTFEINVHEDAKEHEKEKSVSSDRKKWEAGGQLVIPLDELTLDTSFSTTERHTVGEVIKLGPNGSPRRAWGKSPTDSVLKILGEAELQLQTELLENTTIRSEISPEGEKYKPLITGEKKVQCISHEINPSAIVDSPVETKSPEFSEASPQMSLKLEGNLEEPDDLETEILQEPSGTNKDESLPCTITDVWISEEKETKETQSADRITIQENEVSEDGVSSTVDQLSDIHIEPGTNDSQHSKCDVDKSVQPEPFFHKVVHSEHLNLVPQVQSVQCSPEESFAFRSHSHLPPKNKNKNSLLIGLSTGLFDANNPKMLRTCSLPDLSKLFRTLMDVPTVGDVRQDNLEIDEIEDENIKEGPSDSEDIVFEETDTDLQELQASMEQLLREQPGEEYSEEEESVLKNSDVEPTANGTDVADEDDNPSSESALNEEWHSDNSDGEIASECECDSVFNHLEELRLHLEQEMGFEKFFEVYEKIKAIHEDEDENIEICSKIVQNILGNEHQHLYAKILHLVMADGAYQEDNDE
To be noted: at 0.1 µM.

For test [9], the target named is T3, Serine/threonine-protein kinase Nek1 (Homo sapiens). The note with it: at 1 µM.
The target of test [10] is T4, Serine/threonine-protein kinase Nek2 (Homo sapiens) (UniProt P51955).
T4 sequence (whole entry): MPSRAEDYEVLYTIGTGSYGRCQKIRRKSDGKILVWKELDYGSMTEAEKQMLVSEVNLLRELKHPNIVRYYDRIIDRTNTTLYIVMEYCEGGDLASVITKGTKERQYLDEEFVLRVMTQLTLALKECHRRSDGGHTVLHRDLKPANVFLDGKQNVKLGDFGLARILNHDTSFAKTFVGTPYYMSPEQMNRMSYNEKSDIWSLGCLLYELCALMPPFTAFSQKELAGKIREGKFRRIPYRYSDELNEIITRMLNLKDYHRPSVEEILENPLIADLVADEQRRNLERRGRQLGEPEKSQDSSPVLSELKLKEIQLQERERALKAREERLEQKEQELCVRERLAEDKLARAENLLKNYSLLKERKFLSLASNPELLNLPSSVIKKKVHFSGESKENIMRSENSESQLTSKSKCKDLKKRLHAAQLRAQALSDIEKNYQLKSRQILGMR
The note with it: at 0.1 µM.

Test [11] deals with T4, Serine/threonine-protein kinase Nek2 (Homo sapiens). To be noted: at 1 µM.
Test [12] addresses Serine/threonine-protein kinase Nek6 (Homo sapiens) (UniProt Q9HC98). To be noted: at 0.1 µM.
Test [13] has the same target. The note with it: at 1 µM.
The target in test [14] is Serine/threonine-protein kinase Nek7 (Homo sapiens) (UniProt Q8TDX7). To be noted: at 0.1 µM.
Serine/threonine-protein kinase Nek7 (Homo sapiens), sequence (Q8TDX7 whole entry, looked up): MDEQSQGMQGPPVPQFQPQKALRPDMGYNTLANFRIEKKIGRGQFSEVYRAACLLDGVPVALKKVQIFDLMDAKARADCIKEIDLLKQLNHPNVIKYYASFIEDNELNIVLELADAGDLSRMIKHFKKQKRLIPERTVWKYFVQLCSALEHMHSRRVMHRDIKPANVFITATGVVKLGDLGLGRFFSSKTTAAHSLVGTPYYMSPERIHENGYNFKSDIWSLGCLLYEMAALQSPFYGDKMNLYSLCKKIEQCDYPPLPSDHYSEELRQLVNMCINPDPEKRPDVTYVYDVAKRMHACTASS
Test [15] shares this target. To be noted: at 1 µM.
Test [16] addresses T5, Serine/threonine-protein kinase Nek9 (Homo sapiens) (UniProt Q8TD19).
T5 sequence (whole entry): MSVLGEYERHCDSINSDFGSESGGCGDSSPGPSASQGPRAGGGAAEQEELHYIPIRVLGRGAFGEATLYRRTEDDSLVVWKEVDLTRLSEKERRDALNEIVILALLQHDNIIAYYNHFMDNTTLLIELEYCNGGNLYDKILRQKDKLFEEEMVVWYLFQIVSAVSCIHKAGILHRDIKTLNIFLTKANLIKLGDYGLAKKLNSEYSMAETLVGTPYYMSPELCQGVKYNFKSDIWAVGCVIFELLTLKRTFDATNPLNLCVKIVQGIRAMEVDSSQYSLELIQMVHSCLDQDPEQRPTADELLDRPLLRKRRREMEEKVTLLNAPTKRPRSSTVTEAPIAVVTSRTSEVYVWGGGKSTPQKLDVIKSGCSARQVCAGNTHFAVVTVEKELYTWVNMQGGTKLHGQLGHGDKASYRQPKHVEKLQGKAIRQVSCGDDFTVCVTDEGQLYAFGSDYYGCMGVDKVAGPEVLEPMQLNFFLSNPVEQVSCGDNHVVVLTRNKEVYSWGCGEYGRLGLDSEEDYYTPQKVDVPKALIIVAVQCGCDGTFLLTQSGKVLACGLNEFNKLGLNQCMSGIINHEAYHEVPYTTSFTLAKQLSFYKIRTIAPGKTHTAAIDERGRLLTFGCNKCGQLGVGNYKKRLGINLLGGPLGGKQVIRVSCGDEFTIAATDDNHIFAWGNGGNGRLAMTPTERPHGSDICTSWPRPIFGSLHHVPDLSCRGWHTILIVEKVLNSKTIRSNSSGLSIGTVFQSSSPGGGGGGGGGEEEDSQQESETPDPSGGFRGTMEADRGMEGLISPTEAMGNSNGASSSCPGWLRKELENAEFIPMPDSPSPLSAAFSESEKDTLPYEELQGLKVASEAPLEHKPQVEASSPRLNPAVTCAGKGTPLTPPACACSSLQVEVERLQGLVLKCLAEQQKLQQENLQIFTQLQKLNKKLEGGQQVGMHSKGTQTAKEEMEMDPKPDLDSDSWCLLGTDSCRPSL
The note with it: at 0.1 µM.

Serine/threonine-protein kinase Nek6 (Homo sapiens), sequence (Q9HC98 whole entry): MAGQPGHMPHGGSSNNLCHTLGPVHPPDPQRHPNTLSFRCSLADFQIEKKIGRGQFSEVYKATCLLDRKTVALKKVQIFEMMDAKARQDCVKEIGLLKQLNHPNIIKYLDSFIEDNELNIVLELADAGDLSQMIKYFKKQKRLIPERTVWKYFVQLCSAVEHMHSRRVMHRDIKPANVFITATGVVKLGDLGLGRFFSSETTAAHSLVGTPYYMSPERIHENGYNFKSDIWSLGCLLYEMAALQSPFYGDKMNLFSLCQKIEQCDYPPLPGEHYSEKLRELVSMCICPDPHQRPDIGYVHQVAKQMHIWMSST
Casein kinase II subunit alpha (Homo sapiens), sequence (P68400 whole entry, looked up): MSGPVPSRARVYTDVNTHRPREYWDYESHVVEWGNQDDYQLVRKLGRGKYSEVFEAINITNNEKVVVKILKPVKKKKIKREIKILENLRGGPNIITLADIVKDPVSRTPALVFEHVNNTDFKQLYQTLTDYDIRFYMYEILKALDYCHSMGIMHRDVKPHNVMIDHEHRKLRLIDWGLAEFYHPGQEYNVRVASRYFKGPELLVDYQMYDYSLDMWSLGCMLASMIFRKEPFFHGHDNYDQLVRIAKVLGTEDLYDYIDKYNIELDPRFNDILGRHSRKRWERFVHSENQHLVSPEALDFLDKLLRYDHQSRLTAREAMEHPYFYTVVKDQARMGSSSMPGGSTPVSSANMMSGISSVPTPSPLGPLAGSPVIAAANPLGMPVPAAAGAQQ
Sphingosine kinase 1 (Homo sapiens), sequence (Q9NYA1 whole entry): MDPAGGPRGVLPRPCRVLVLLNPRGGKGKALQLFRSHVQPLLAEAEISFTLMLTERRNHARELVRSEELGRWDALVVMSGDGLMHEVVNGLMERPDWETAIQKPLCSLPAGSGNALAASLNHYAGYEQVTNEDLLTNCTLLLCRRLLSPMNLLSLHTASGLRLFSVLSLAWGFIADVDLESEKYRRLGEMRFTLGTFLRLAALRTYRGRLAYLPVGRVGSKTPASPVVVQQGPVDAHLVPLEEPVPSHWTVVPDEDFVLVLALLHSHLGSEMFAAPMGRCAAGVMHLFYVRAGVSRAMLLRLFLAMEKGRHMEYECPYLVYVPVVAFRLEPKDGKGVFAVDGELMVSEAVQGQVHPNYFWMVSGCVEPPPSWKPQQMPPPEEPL

One may read the inhibition as the drop in the measured response relative to a control, in per cent. Take `NC(=O)c1cc(-c2ccc(F)cc2)cc(-c2ccncc2)c1N`: the inhibition was 4.1% in [1]; 1.03% in test [2]; -1.1% in [3]; 3.42% in [4]; 8.62% in test [5]; 6.05% in [6]. Also, the inhibition in [7] turned out to be 3.16%; in [8], 1.62%; in test [9], 1.03%; in test [10], 4.7%; in test [11], 3.75%; in test [12], 4.68%. Besides, the inhibition was found to be 6.66% in test [13], 6.78% in [14], 4.73% in [15] and 7.94% in [16].
